Test results as given in PubChem BioAssay AID1159580 (chemical genetic matrix, 2015).
In all, about 5,500 compounds went through this assay and about 2,000 (36%) were called active. About 18% were inconclusive and are not listed. Rule as the data show it: active = normalized growth mostly below about 0.91 (no sharp cut-off); inconclusive = no clear call, values can overlap the other calls; inactive = mostly above about 0.92. Some of the results follow.

Test: chemical genetic growth profiling, strain panel (AID 1159580);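 also: tested at 20 µM; growth read once vehicle control cultures reached saturation at 30 °C; 1 = growth at the plate median or of vehicle wells; lower values mean less growth of the strain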
Details: growth OD

Measured: normalized growth

COc1ccc(C(=O)c2ccc(O)cc2)c(O)c1O
inactive: S. cerevisiae deletion strains, locus YAL013W, strain DEP1, stronger effect = lower value 1.04 | S. cerevisiae deletion strains, locus YAL021C, strain ccr4, stronger effect = lower value 0.963 | S. cerevisiae deletion strains, locus YAL026C, strain drs2, stronger effect = lower value 0.961 | S. cerevisiae deletion strains, locus YAL030W, strain snc1, stronger effect = lower value 0.967 | S. cerevisiae deletion strains, locus YBL061C, strain skt5, stronger effect = lower value 0.97 | S. cerevisiae deletion strains, locus YBR009C, strain hhf1, stronger effect = lower value 0.951 | S. cerevisiae deletion strains, locus YBR021W, strain FUR4, stronger effect = lower value 1.02 | S. cerevisiae deletion strains, locus YBR023C, strain chs3, stronger effect = lower value 0.968 | S. cerevisiae deletion strains, locus YBR171W, strain sec66, stronger effect = lower value 0.965 | S. cerevisiae deletion strains, locus YBR229C, strain ROT2, stronger effect = lower value 1.02 | S. cerevisiae deletion strains, locus YBR231C, strain swc5, stronger effect = lower value 0.96 | S. cerevisiae deletion strains, locus YBR279W, strain paf1, stronger effect = lower value 0.974 | S. cerevisiae deletion strains, locus YCL011C, strain gbp2, stronger effect = lower value 0.961 | S. cerevisiae deletion strains, locus YCL016C, strain dcc1, stronger effect = lower value 0.974 | S. cerevisiae deletion strains, locus YCL029C, strain bik1, stronger effect = lower value 0.993 | S. cerevisiae deletion strains, locus YCL061C, strain MRC1, stronger effect = lower value 0.984 | S. cerevisiae deletion strains, locus YCL069W, strain vba3, stronger effect = lower value 0.98 | S. cerevisiae deletion strains, locus YCR088W, strain abp1, stronger effect = lower value 0.973 | S. cerevisiae deletion strains, locus YDL005C, strain med2, stronger effect = lower value 0.968 | S. cerevisiae deletion strains, locus YDL035C, strain GPR1, stronger effect = lower value 1.04 | S. cerevisiae deletion strains, locus YDL040C, strain nat1, stronger effect = lower value 0.972 | S. cerevisiae deletion strains, locus YDL074C, strain BRE1, stronger effect = lower value 1.01 | S. cerevisiae deletion strains, locus YDL101C, strain DUN1, stronger effect = lower value 1.02 | S. cerevisiae deletion strains, locus YDL134C, strain PPH21, stronger effect = lower value 1.01 | S. cerevisiae deletion strains, locus YDL185W, strain tfp1, stronger effect = lower value 0.995 | S. cerevisiae deletion strains, locus YDL192W, strain arf1, stronger effect = lower value 0.997 | S. cerevisiae deletion strains, locus YDR001C, strain nth1, stronger effect = lower value 0.973 | S. cerevisiae deletion strains, locus YDR069C, strain doa4, stronger effect = lower value 0.928 | S. cerevisiae deletion strains, locus YDR101C, strain arx1, stronger effect = lower value 1 | S. cerevisiae deletion strains, locus YDR137W, strain rgp1, stronger effect = lower value 0.975 | S. cerevisiae deletion strains, locus YDR159W, strain sac3, stronger effect = lower value 0.959 | S. cerevisiae deletion strains, locus YDR162C, strain NBP2, stronger effect = lower value 1.04 | S. cerevisiae deletion strains, locus YDR195W, strain ref2 0.969 | S. cerevisiae deletion strains, locus YDR297W, strain sur2, stronger effect = lower value 0.969 | S. cerevisiae deletion strains, locus YDR318W, strain mcm21, stronger effect = lower value 0.997 | S. cerevisiae deletion strains, locus YDR334W, strain swr1, stronger effect = lower value 0.952 | S. cerevisiae deletion strains, locus YDR335W, strain msn5, stronger effect = lower value 0.983 | S. cerevisiae deletion strains, locus YDR388W, stronger effect = lower value 0.985 | S. cerevisiae deletion strains, locus YDR392W, strain spt3, stronger effect = lower value 0.852 | S. cerevisiae deletion strains, locus YDR502C, strain sam2, stronger effect = lower value 0.968 | S. cerevisiae deletion strains, locus YEL003W, strain gim4, stronger effect = lower value 0.962 | S. cerevisiae deletion strains, locus YEL037C, strain rad23, stronger effect = lower value 0.965 | S. cerevisiae deletion strains, locus YEL061C, strain CIN8 (second series), stronger effect = lower value 0.955 | S. cerevisiae deletion strains, locus YEL061C, strain CIN8, stronger effect = lower value 1.01 | S. cerevisiae deletion strains, locus YER015W, strain faa2, stronger effect = lower value 0.961 | S. cerevisiae deletion strains, locus YER016W, strain bim1, stronger effect = lower value 0.978 | S. cerevisiae deletion strains, locus YER110C, stronger effect = lower value 0.983 | S. cerevisiae deletion strains, locus YER111C, strain swi4, stronger effect = lower value 0.963 | S. cerevisiae deletion strains, locus YER155C, strain BEM2 (second series), stronger effect = lower value 0.911 | S. cerevisiae deletion strains, locus YER155C, strain BEM2, stronger effect = lower value 1.02 | S. cerevisiae deletion strains, locus YER167W, strain BCK2, stronger effect = lower value 1.02 | S. cerevisiae deletion strains, locus YFR010W, strain ubp6, stronger effect = lower value 0.942 | S. cerevisiae deletion strains, locus YGL078C, strain dbp3, stronger effect = lower value 0.961 | S. cerevisiae deletion strains, locus YGL086W, strain mad1, stronger effect = lower value 0.992 | S. cerevisiae deletion strains, locus YGL167C, strain pmr1, stronger effect = lower value 0.952 | S. cerevisiae deletion strains, locus YGL173C, strain kem1, stronger effect = lower value 0.969 | S. cerevisiae deletion strains, locus YGL227W, strain vid30, stronger effect = lower value 0.937 | S. cerevisiae deletion strains, locus YGL240W, strain doc1, stronger effect = lower value 0.94 | S. cerevisiae deletion strains, locus YGL248W, strain PDE1, stronger effect = lower value 0.986 | S. cerevisiae deletion strains, locus YGL253W, strain hxk2, stronger effect = lower value 0.984 | S. cerevisiae deletion strains, locus YGR135W, strain pre9, stronger effect = lower value 0.95 | S. cerevisiae deletion strains, locus YGR252W, strain gcn5, stronger effect = lower value 0.893 | S. cerevisiae deletion strains, locus YHR013C, strain ard1, stronger effect = lower value 0.916 | S. cerevisiae deletion strains, locus YHR027C, strain rpn1, stronger effect = lower value 0.988 | S. cerevisiae deletion strains, locus YHR079C, strain IRE1 (second series), stronger effect = lower value 0.985 | S. cerevisiae deletion strains, locus YHR094C, strain hxt1, stronger effect = lower value 0.978 | S. cerevisiae deletion strains, locus YHR129C, strain ARP1, stronger effect = lower value 1.01 | S. cerevisiae deletion strains, locus YHR142W, strain chs7, stronger effect = lower value 0.987 | S. cerevisiae deletion strains, locus YHR200W, strain rpn10, stronger effect = lower value 0.973 | S. cerevisiae deletion strains, locus YIL066C, strain RNR3, stronger effect = lower value 1.03 | S. cerevisiae deletion strains, locus YIL073C, strain SPO22, stronger effect = lower value 0.992 | S. cerevisiae deletion strains, locus YIL125W, strain kgd1, stronger effect = lower value 1 | S. cerevisiae deletion strains, locus YIR030C, strain dcg1, stronger effect = lower value 0.994 | S. cerevisiae deletion strains, locus YJL092W, strain hpr5, stronger effect = lower value 0.978 | S. cerevisiae deletion strains, locus YJL095W, strain BCK1 (second series), stronger effect = lower value 0.977 | S. cerevisiae deletion strains, locus YJL095W, strain BCK1, stronger effect = lower value 0.986 | S. cerevisiae deletion strains, locus YJL115W, strain asf1, stronger effect = lower value 0.985 | S. cerevisiae deletion strains, locus YJL129C, strain trk1, stronger effect = lower value 0.935 | S. cerevisiae deletion strains, locus YJL134W, strain LCB3, stronger effect = lower value 1.02 | S. cerevisiae deletion strains, locus YJL154C, strain vps35, stronger effect = lower value 0.972 | S. cerevisiae deletion strains, locus YJL164C, strain tpk1, stronger effect = lower value 0.979 | S. cerevisiae deletion strains, locus YJL166W, strain qcr8, stronger effect = lower value 0.972 | S. cerevisiae deletion strains, locus YJL168C, strain set2, stronger effect = lower value 1 | S. cerevisiae deletion strains, locus YJL187C, strain SWE1 (second series), stronger effect = lower value 0.998 | S. cerevisiae deletion strains, locus YJL187C, strain SWE1, stronger effect = lower value 0.968 | S. cerevisiae deletion strains, locus YKL009W, strain mrt4, stronger effect = lower value 1.01 | S. cerevisiae deletion strains, locus YKL068W, stronger effect = lower value 0.991 | S. cerevisiae deletion strains, locus YKL085W, strain MDH1 (second series), stronger effect = lower value 1 | S. cerevisiae deletion strains, locus YKL085W, strain MDH1, stronger effect = lower value 1 | S. cerevisiae deletion strains, locus YKL160W, strain elf1, stronger effect = lower value 0.994 | S. cerevisiae deletion strains, locus YKR001C, strain vps1, stronger effect = lower value 1 | S. cerevisiae deletion strains, locus YKR026C, strain gcn3, stronger effect = lower value 0.948 | S. cerevisiae deletion strains, locus YKR091W, strain srl3, stronger effect = lower value 0.972 | S. cerevisiae deletion strains, locus YLL001W, strain dnm1, stronger effect = lower value 0.986 | S. cerevisiae deletion strains, locus YLL026W, stronger effect = lower value 0.978 | S. cerevisiae deletion strains, locus YLL041C, strain sdh2, stronger effect = lower value 0.992 | S. cerevisiae deletion strains, locus YLR027C, strain aat2, stronger effect = lower value 0.965 | S. cerevisiae deletion strains, locus YLR039C, strain RIC1, stronger effect = lower value 1.12 | S. cerevisiae deletion strains, locus YLR058C, strain SHM2, stronger effect = lower value 1.01 | S. cerevisiae deletion strains, locus YLR102C, strain apc9, stronger effect = lower value 0.966 | S. cerevisiae deletion strains, locus YLR221C, strain rsa3, stronger effect = lower value 0.933 | S. cerevisiae deletion strains, locus YLR258W, strain gsy2, stronger effect = lower value 0.969 | S. cerevisiae deletion strains, locus YLR262C, strain YPT6 (second series), stronger effect = lower value 0.936 | S. cerevisiae deletion strains, locus YLR268W, strain sec22, stronger effect = lower value 1.01 | S. cerevisiae deletion strains, locus YLR320W, strain mms22, stronger effect = lower value 0.968 | S. cerevisiae deletion strains, locus YLR330W, strain CHS5, stronger effect = lower value 1.02 | S. cerevisiae deletion strains, locus YLR342W, strain FKS1 (second series), stronger effect = lower value 1.02 | S. cerevisiae deletion strains, locus YLR342W, strain FKS1, stronger effect = lower value 0.952 | S. cerevisiae deletion strains, locus YLR357W, strain rsc2, stronger effect = lower value 0.909 | S. cerevisiae deletion strains, locus YLR370C, strain arc18, stronger effect = lower value 0.968 | S. cerevisiae deletion strains, locus YLR371W, strain rom2, stronger effect = lower value 0.982 | S. cerevisiae deletion strains, locus YLR384C, strain iki3, stronger effect = lower value 0.984 | S. cerevisiae deletion strains, locus YLR418C, strain cdc73, stronger effect = lower value 0.986 | S. cerevisiae deletion strains, locus YML016C, strain PPZ1, stronger effect = lower value 1.02 | S. cerevisiae deletion strains, locus YML032C, strain rad52, stronger effect = lower value 0.97 | S. cerevisiae deletion strains, locus YML120C, strain ndi1, stronger effect = lower value 0.954 | S. cerevisiae deletion strains, locus YML124C, strain tub3, stronger effect = lower value 0.981 | S. cerevisiae deletion strains, locus YMR058W, strain fet3, stronger effect = lower value 0.94 | S. cerevisiae deletion strains, locus YMR078C, strain ctf18, stronger effect = lower value 0.971 | S. cerevisiae deletion strains, locus YMR125W, strain sto1, stronger effect = lower value 0.97 | S. cerevisiae deletion strains, locus YMR129W, stronger effect = lower value 0.965 | S. cerevisiae deletion strains, locus YMR205C, strain PFK2, stronger effect = lower value 0.946 | S. cerevisiae deletion strains, locus YMR223W, strain ubp8, stronger effect = lower value 0.978 | S. cerevisiae deletion strains, locus YMR231W, strain pep5, stronger effect = lower value 0.979 | S. cerevisiae deletion strains, locus YMR307W, strain GAS1, stronger effect = lower value 0.992 | S. cerevisiae deletion strains, locus YNL067W, strain RPL9B, stronger effect = lower value 0.998 | S. cerevisiae deletion strains, locus YNL071W, strain lat1, stronger effect = lower value 0.984 | S. cerevisiae deletion strains, locus YNL153C, strain GIM3, stronger effect = lower value 0.985 | S. cerevisiae deletion strains, locus YNL209W, strain ssb2, stronger effect = lower value 0.975 | S. cerevisiae deletion strains, locus YNL233W, strain BNI4, stronger effect = lower value 0.989 | S. cerevisiae deletion strains, locus YNL248C, strain rpa49, stronger effect = lower value 0.995 | S. cerevisiae deletion strains, locus YNL250W, strain rad50, stronger effect = lower value 0.981 | S. cerevisiae deletion strains, locus YNL271C, strain bni1, stronger effect = lower value 0.984 | S. cerevisiae deletion strains, locus YNL298W, strain CLA4, stronger effect = lower value 0.991 | S. cerevisiae deletion strains, locus YNL307C, strain MCK1, stronger effect = lower value 0.97 | S. cerevisiae deletion strains, locus YNL322C, strain KRE1 (second series), stronger effect = lower value 0.952 | S. cerevisiae deletion strains, locus YNR049C, strain mso1, stronger effect = lower value 0.972 | S. cerevisiae deletion strains, locus YNR052C, strain pop2, stronger effect = lower value 0.979 | S. cerevisiae deletion strains, locus YOL006C, strain TOP1, stronger effect = lower value 1.15 | S. cerevisiae deletion strains, locus YOL012C, strain htz1 1.45 | S. cerevisiae deletion strains, locus YOL147C, strain pex11, stronger effect = lower value 0.994 | S. cerevisiae deletion strains, locus YOR001W, strain rrp6, stronger effect = lower value 1 | S. cerevisiae deletion strains, locus YOR061W, strain CKA2, stronger effect = lower value 1.03 | S. cerevisiae deletion strains, locus YOR069W, strain VPS5, stronger effect = lower value 1.01 | S. cerevisiae deletion strains, locus YOR070C, strain gyp1, stronger effect = lower value 0.973 | S. cerevisiae deletion strains, locus YOR080W, strain dia2, stronger effect = lower value 0.97 | S. cerevisiae deletion strains, locus YOR083W, strain WHI5, stronger effect = lower value 0.992 | S. cerevisiae deletion strains, locus YOR106W, strain vam3, stronger effect = lower value 0.964 | S. cerevisiae deletion strains, locus YOR136W, strain idh2, stronger effect = lower value 0.985 | S. cerevisiae deletion strains, locus YOR144C, strain elg1, stronger effect = lower value 0.998 | S. cerevisiae deletion strains, locus YOR184W, strain ser1, stronger effect = lower value 1.05 | S. cerevisiae deletion strains, locus YOR265W, strain rbl2, stronger effect = lower value 0.979 | S. cerevisiae deletion strains, locus YOR270C, strain vph1, stronger effect = lower value 0.957 | S. cerevisiae deletion strains, locus YOR290C, strain snf2, stronger effect = lower value 0.9 | S. cerevisiae deletion strains, locus YOR316C, strain cot1, stronger effect = lower value 0.971 | S. cerevisiae deletion strains, locus YPL051W, strain arl3, stronger effect = lower value 0.993 | S. cerevisiae deletion strains, locus YPL055C, strain LGE1, stronger effect = lower value 1.05 | S. cerevisiae deletion strains, locus YPL078C, strain atp4, stronger effect = lower value 0.986 | S. cerevisiae deletion strains, locus YPL106C, strain sse1, stronger effect = lower value 0.889 | S. cerevisiae deletion strains, locus YPL240C, strain hsp82, stronger effect = lower value 0.995 | S. cerevisiae deletion strains, locus YPL241C, strain CIN2, stronger effect = lower value 1.02 | S. cerevisiae deletion strains, locus YPR119W, strain clb2, stronger effect = lower value 0.971 | S. cerevisiae deletion strains, locus YPR141C, strain kar3, stronger effect = lower value 1.01 | S. cerevisiae deletion strains, locus YPR163C, strain tif3, stronger effect = lower value 0.983 | S. cerevisiae deletion strains, locus YPR167C, strain met16, stronger effect = lower value 0.981 | S. cerevisiae deletion strains, strain wtn01, stronger effect = lower value 0.993 | S. cerevisiae strains, strain wild type, stronger effect = lower value 1.04
